PubChem BioAssay (NCI)
About 83,000 compounds went through this panel and 20% of them were active in at least one assay; those are over-represented in the sample as a whole.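 48-hour exposure, single concentration, 96-well plates; percent growth endpoint where 0 means no net growth. Active: below 10.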 Unmarked numbers belong to inactive results. Activity calls are given as the source filed them.

Assays:
Assay in all cases: NCI-60 one-dose screen, 48 h (100 = growth as untreated, 0 = no growth, -100 = all killed)
Details in all cases: 10 µM unless noted
NCI-H23 lung = tested on: NCI-H23 lung
NCI-H226 lung = tested on: NCI-H226 lung
NCI-H322M lung = tested on: NCI-H322M lung
HOP-62 NSCLC = tested on: HOP-62 NSCLC
HOP-92 NSCLC = tested on: HOP-92 NSCLC
NCI-H522 lung = tested on: NCI-H522 lung
A549/ATCC NSCLC = tested on: A549/ATCC NSCLC
786-0 renal = tested on: 786-0 renal
COLO 205 colon = tested on: COLO 205 colon
DU-145 prostate = tested on: DU-145 prostate
K-562 leukemia = tested on: K-562 leukemia
MALME-3M melanoma = tested on: MALME-3M melanoma
MDA-MB-231 breast = tested on: MDA-MB-231 breast
RXF 393 renal = tested on: RXF 393 renal
SF-268 CNS = tested on: SF-268 CNS
SF-295 CNS = tested on: SF-295 CNS
SF-539 CNS = tested on: SF-539 CNS
UACC-257 melanoma = tested on: UACC-257 melanoma
M14 melanoma = tested on: M14 melanoma

Structure (SMILES)	growth (NCI-H23 lung) [%]	growth (NCI-H226 lung) [%]	growth (NCI-H322M lung)	growth (HOP-62 NSCLC)	growth (HOP-92 NSCLC)	growth (NCI-H522 lung)	growth (A549/ATCC NSCLC) [%]	growth (786-0 renal)	growth (COLO 205 colon)	growth (DU-145 prostate)	growth (K-562 leukemia)	growth (MALME-3M melanoma)	growth (MDA-MB-231 breast)	growth (RXF 393 renal)	growth (SF-268 CNS)	growth (SF-295 CNS)	growth (SF-539 CNS)	growth (UACC-257 melanoma)	growth (M14 melanoma)
Cc1ccc(C(C)C)cc1C(=O)C[n+]1ccccc1	113	105	96.8%	91.6%	100%	81.7%	101	96.4%	112%	107%	105%	95.9%	112%	121%	98.8%	93.5%	97.1%	115%	95.6%
COc1ccc(CNC(=O)C(=O)[C@H](Cc2ccccc2)NC(=O)c2[nH]c3ccccc3c(=O)c2C)cc1	101	103	96.8%	102%	117%	96.4%	95.6	102%	113%	104%	92.9%	107%	95.6%	104%	101%	103%	98.7%	98.9%	99.6%
CC([C@H]1CCC2C3CCC4C[C@@H](NC=O)CC[C@]4(C)C3CC[C@@]21C)N(C)C (stereo partly specified)	30.2	43.2	-4.46% (active)	-55.5% (active)	0.955% (active)	56.5%	15.9	-88.4% (active)	-83.4% (active)	34.1%	-39.8% (active)	-57.6% (active)	-13.9% (active)	-51.2% (active)	-70% (active)	-38.8% (active)	-78.4% (active)	-48.3% (active)	-48.8% (active)
c1ccc(Cc2nn3cc(-c4ccccc4)nc3s2)cc1	97.8	117	98.4%	104%	109%	80.1%	91.3	86.3%	118%	99%	93.8%	111%	109%	129%	98%	97.8%	106%	108%	90.3%
COC(=O)[C@H](C)NC(=O)NC(=O)NC(=O)CI	86.2	89.2	103%	98.4%	-21.4% (active)	-75% (active)	96.4	63.9%	32%	84.5%	7.73% (active)	-53.9% (active)	–	59.1%	82.6%	91.9%	94.6%	104%	58.5%
CN(C(=O)NCc1cccc(F)c1Cl)[C@H](COC(=O)Nc1cc2ccccc2cn1)CC(O)CO (stereo partly specified)	96.5	92.7	86.4%	64.8%	28%	84.5%	80.9	68%	111%	94.4%	91.5%	100%	46.8%	84.8%	49.8%	69.7%	37%	102%	98.8%
c1ccc(CO[C@H]2CO[C@H]3[C@@H]2OC[C@@H]3Oc2ccc(Nc3ncnc4ccsc34)cc2)cc1	62.6	80.3	93.1%	86.5%	65%	70.4%	81.7	87.2%	71.8%	89%	62.1%	53.4%	71.7%	83.1%	78%	63.3%	73.1%	78%	79.5%
Cc1ccc(/C=N\NC(=O)c2[nH]c3ccc(F)cc3c2-c2ccccc2)cc1	38	46.4	57.7%	42.3%	4.75% (active)	-42.3% (active)	23	35.1%	-78.8% (active)	-2.21% (active)	16.9%	15.6%	36.5%	47.6%	38.9%	-6.59% (active)	21.4%	59.7%	24.1%
